In PubChem BioAssay AID720504 (National Center for Advancing Translational Sciences (NCATS), 2013):
In all, about 360,000 compounds went through this assay and about 10,000 (2.8%) were called active. Not shown: some 4% with an inconclusive outcome. The sample holds actives, similar compounds and a random draw of the others, so the mix is not that of the screen. The call rests on the fitted dose curve; in most records, active means well fitted inhibition curve with a large enough effect; inconclusive means small, poorly fitted or top-dose-only effect; inactive means flat fitted curve, though single readings scatter.

Target: Serine/threonine-protein kinase PLK1 (Homo sapiens) (UniProt P53350)
Experiment: qHTS for Inhibitors of PLK1-PDB (polo-like kinase 1 - polo-box domain): Primary Screen; further: nearly all actives have a fitted effect of over 65% in size; on Max response, negative = inhibition: series mostly up to about 57 µM
Conditions: Plk1 PBD binding of FITC phosphopeptide, fluorescence polarization
On the % scale 0 is the no-effect control and ±100 the full control effect; potency means the concentration at half of the fitted maximal effect.

Chain of Serine/threonine-protein kinase PLK1 (Homo sapiens) (P53350 whole entry, looked up, the tested form may be a part): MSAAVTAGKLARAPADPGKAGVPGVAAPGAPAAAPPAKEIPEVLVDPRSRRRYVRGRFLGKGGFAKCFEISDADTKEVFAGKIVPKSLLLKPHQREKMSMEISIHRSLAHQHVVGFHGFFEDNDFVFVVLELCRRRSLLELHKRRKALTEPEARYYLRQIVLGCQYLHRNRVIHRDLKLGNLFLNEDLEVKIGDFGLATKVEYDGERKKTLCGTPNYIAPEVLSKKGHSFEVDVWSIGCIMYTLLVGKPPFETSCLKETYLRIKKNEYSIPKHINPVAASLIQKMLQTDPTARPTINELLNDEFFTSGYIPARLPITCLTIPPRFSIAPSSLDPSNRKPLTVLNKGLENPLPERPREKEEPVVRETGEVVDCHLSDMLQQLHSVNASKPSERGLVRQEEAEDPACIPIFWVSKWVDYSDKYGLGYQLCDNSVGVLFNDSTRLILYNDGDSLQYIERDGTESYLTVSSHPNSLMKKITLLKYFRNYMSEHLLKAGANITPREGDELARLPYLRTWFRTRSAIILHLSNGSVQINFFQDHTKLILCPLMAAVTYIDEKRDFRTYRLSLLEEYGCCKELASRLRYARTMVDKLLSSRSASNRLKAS

Max response, negative = inhibition, inactive:
CCn1c(CNC(=O)c2ccccc2)nnc1SCC(=O)N1CCN(c2ccccc2)CC1 -1.21%
COc1ccc(N2C(=O)CNC2=S)cc1 0.339%
COC(=O)c1ccc2nc(C3CCCCC3)c(Cc3cccc(F)c3)n2c1 -6.81%
CCCS(=O)(=O)NC(=O)C1(C)CCN(C(=O)c2sccc2C)C1 (stereo unspecified) -7.96%
COC(=O)c1ccc(COC(=O)c2c(C)nn(Cc3ccccc3Cl)c2Cl)o1 -10.8%
COCOCCn1cc(CN2CCS(=O)(=O)N(Cc3ccc(-c4ccccc4)cc3)C(CC(C)C)C2=O)nn1 (stereo unspecified) -0.127%
CCOC(=O)CNC(=O)c1nn(-c2cccc(OC)c2)c(=O)c2ccccc12 -5.49%
NC(c1csc(NC(=O)Nc2ccccc2Oc2ccccc2)n1)c1ccccc1Cl (stereo unspecified) 0.513%
N#CC1=C(N)N(c2ccccc2)C2=C(C(=O)CCC2)C1c1ccccc1 (stereo unspecified) -0.426%
CCOC(=O)N1CCN(C(=O)C[C@@H]2C[C@@]3(C(=O)OC)CC(C)(C)CC=C3N(Cc3ccco3)C2=O)CC1 2.41%
CC(=O)Nc1ccc(NC(=O)CSc2nnc(C3CC3)n2-c2ccccc2)cc1 7.6%
Cc1ccc(-c2nn(-c3ccccc3)cc2C(=O)NC2CCC(O)CC2)cc1 (stereo unspecified) 6.03%
COc1ccc(-c2cc3nc(NCCOc4ccccc4)ccn3n2)cc1 -1.91%
O=C(CCN1CCN(c2ccccc2)CC1)NNC(=S)Nc1ccccc1 2.64%
CCCS(=O)(=O)NC(=O)C1(C)CCCN(C(=O)c2cccs2)C1 (stereo unspecified) -11.7%
O=C(c1cc(S(=O)(=O)N2CCOCC2)ccc1Cl)N1CCOCC1 -9.46%
COCCCn1cc(CN2CC(N(C)C)CS2(=O)=O)nn1 (stereo unspecified) 2.09%
CCOc1ccc(Cl)cc1-c1cc(C(=O)NCc2cccs2)[nH]n1 -0.638%
CCCC(=O)N1CCC1(C)C(=O)NCc1ccc(C(C)C)cc1 (stereo unspecified) -11.6%
CCCn1c(=O)c(C(=O)Nc2cc(C)ccn2)c(O)c2ccccc21 -9.12%
COc1ccc(C(=O)N2CCC(C(=O)Nc3cccc(C)c3)CC2)cc1OC -1.21%
CCn1c(COc2c(C)cccc2C)nnc1SCc1nc2ccccc2c(=O)[nH]1 -11.4%

Potency, active:
O=C(Nc1nccs1)C1CCCN1S(=O)(=O)c1cccc2cccnc12 (stereo unspecified) 26.7 µM
CC1=C/C(=N\OS(=O)(=O)c2ccccc2)C=CC1=O 1.26 µM
O=C(NC1CCN(C(=S)NCc2ccco2)CC1)c1ccc(F)cc1 23.8 µM
Cc1ccc(C(=O)N2CCCCCC2)cc1Br 26.7 µM
